Measurements reported in PubChem BioAssay AID602313 (National Center for Advancing Translational Sciences (NCATS), 2012).
Out of some 390,000 compounds screened, about 760 (0.19%) were called active. Entries that show only a call come without a potency. Roughly 3% stayed inconclusive and do not appear here. The call rests on the fitted dose curve; in most records, active means well fitted inhibition curve with a large enough effect; inconclusive means small, poorly fitted or top-dose-only effect; inactive means flat fitted curve, though single readings scatter. For the sample, actives were picked, then their nearest neighbours and some compounds at random.

assay: qHTS for Inhibitors of Vif-A3F Interactions: qHTS; conditions: HeLa A3F-eYFP + Vif (tagged APOBEC3F with the HIV-1 protein that degrades it), YFP fluorescence increase; series mostly up to 46.1 µM; further: nearly all actives have a fitted effect of over 65% in size
Text: The recent discovery and characterization of host restriction factors, which provide a potent defense to invading retroviruses, has provided new targets for antiviral drug development. APOBEC3G (A3G) and APOBEC3F (A3F) are potent cytidine deaminases that block HIV-1 replication; HIV-1 expresses the Vif protein, which counteracts A3G and A3F by binding to them and inducing their proteasomal degradation. The Vif-A3G and Vif-A3F interactions provide two potential targets for development of small molecules which can interfere with the ability of Vif to degrade A3G or A3F. […] To identify inhibitors that can interfere with Vif mediated degradation of A3G and A3F, we have developed Hela cell lines that stably express A3G or A3F tagged with eYFP at the C-terminal end (A3G-eYFP or A3F-eYFP, respectively) and Vif. In the absence of an inhibitor, Vif induces degradation of A3G-eYFP and A3F-eYFP, and the cells are not fluorescent. In the presence of an inhibitor, it is expected that Vif will be unable to degrade A3G-eYFP and/or A3F-eYFP, resulting in an increase in yellow fluorescence. In this assays Vif A3F was screened against the Molecular Library Small Molecule Repository (MLSMR). NIH Chemical Genomics Center [NCGC] NIH Molecular Libraries Probe Centers Network [MLPCN] MLPCN Grant: MH093245 Assay Submitter (PI): Vinay Pathak, National Cancer Institute
5 uL of 700 cells/well of A3F-YFP cells are dispensed into black, clear bottom plates. The plates are incubated overnight at 37 deg C. 23 nL of compounds are added by pintool. The plates are incubated overnight at 37 deg C and then read on the TTP Acumen (Ex 488/ Em 500-530).
Potency means the concentration at half of the fitted maximal effect.

SMILES	Potency
O=C(CC1Nc2ccccc2NC1=O)Nc1ccccc1 (stereo unspecified)	12.6 µM (active)
O=C(COc1ccccc1F)Nc1ccc(C(=O)OCc2cc(=O)n3nc(C4CC4)sc3n2)cc1	inactive
COc1ccc(Cl)cc1NC(=O)c1sc2nc3c(cc2c1N)CN(C)CC3	inactive
CCCCNC(=O)C1CCCN(c2nnc(C)c3c(C)n(-c4ccc(Cl)cc4)nc23)C1 (stereo unspecified)	inactive
CCC1CN(S(=O)(=O)c2cc(-c3cc(C)no3)ccc2C)c2cc(C)ccc2O1 (stereo unspecified)	inactive
COc1ccc(NC(=O)c2sc3nc(-c4cc5cccc(OC)c5oc4=O)[nH]c(=O)c3c2C)cc1	inactive
Cc1cccc(-n2c(O)c(C=Nc3ccccc3N)c(=O)[nH]c2=O)c1	inactive
O=C(NCc1ccccc1)c1ccc2c(c1)nc1n2CCCCC1	inactive
COc1ccc(C2c3c(oc4ccccc4c3=O)C(=O)N2Cc2ccc3c(c2)OCO3)cc1 (stereo unspecified)	inactive
O=C(C[n+]1ccc2c(c1)nnn2-c1ccccc1)c1ccc(Cl)cc1	inactive
CCOc1ccc(CNC(=O)C2CCCN(S(=O)(=O)N(CC)c3ccc(OCC)cc3)C2)cc1 (stereo unspecified)	inactive
COc1ccc(NC(=O)Cn2cc(C(=O)c3ccncc3)c(=O)c3cc(C)ccc32)cc1Cl	inactive
COc1ccccc1NC(=O)c1oc2ccccc2c1NC(=O)C(C)C	inactive
CC(C)c1ccc(C2CC(=O)N3CN(C4CCCCC4)CSC3=C2C#N)cc1 (stereo unspecified)	inactive
CCCN(CCC)c1c([N+](=O)[O-])c(=O)oc2ccccc12	inactive
CCOc1ccc(S(=O)(=O)Nc2ccc3oc4c(c3c2)CC(C)CC4)cc1 (stereo unspecified)	inactive
COc1ccc(NC(=O)CSc2nnc(-c3nnn(-c4ccc(F)cc4)c3C)o2)cc1	inactive
COc1ccc(-c2nn3c(-c4ccc(OC)cc4)nnc3c3ccccc23)cc1	inactive
O=C(Nc1ccc(S(=O)(=O)N2CCC(c3nc4ccccc4s3)CC2)cc1)c1ccccc1F	inactive
CNC(=S)N/N=C/c1ccc(N2CCOCC2)s1	1.12 µM (active)
Cc1cc(C)cc(NC(c2nnc(-c3cccc(F)c3)o2)c2ccc(F)cc2Cl)c1 (stereo unspecified)	inactive

SMILES	Potency
Cc1nnc(NCc2ccccc2)c2c1nnn2Cc1ccc(F)cc1	inactive
O=C(CSc1oc(-c2ccco2)nc1S(=O)(=O)c1ccccc1)c1ccc(Cl)cc1	inactive
Cc1ccc(C)c(Oc2c(C(F)(F)F)oc3c(CN4CCN(C)CC4)c(O)ccc3c2=O)c1	inactive
Cc1cccn2c(=O)c(C(=O)NC(C)c3ccccc3)cnc12 (stereo unspecified)	inactive
O=C(CC1NCCc2ccccc21)Nc1cccc(Cl)c1 (stereo unspecified)	inactive
CSc1ccc(C2c3c(oc4ccccc4c3=O)C(=O)N2CCCN2CCOCC2)cc1 (stereo unspecified)	inactive
CCCN1CCN(CCCNC(=O)Cn2nc(CC)n3c(cc4occc43)c2=O)CC1	inactive
COc1cc2c(cc1OC)C(COc1ccc(F)cc1)N(C(=O)c1ccccc1F)CC2 (stereo unspecified)	inactive
CCCCn1c(N)c(N(CC(C)C)C(=O)c2ccc(Br)o2)c(=O)[nH]c1=O	inactive
CCOc1ccc2oc(=O)cc(CN3CCN(C(=O)c4ccc(F)cc4)CC3)c2c1	inactive
O=C(CCCn1c(=O)c2cccn2c2cccnc21)NCc1ccc(F)cc1	inactive
CC(=O)N1CCCc2cc(S(=O)(=O)N3CCC(C(=O)NCc4ccc(F)cc4)CC3)ccc21	inactive
CCc1nn(CC(=O)N2CCN(c3ccc(Cl)cc3)CC2)c(=O)c2cc3occc3n12	inactive
CCOC(=O)c1cccc(NC(=O)c2cc(S(=O)(=O)N3CCCC(C)C3)cn2C)c1 (stereo unspecified)	inactive
COC(=O)c1cc(C)sc1NC(=O)CC1Nc2ccccc2NC1=O (stereo unspecified)	inactive
CCCOc1ccc(-c2cccc(NS(=O)(=O)c3ccccc3)c2)nn1	inactive
CCOc1ccc2nc(N3CCC(C(=O)Nc4cc(C)ccc4C)CC3)sc2c1	inactive
CC1=C(c2ccc(Cl)cc2)S(=O)(=O)N=C1N1CCN(c2cc(C)ccc2C)CC1	inactive
CCOc1ccccc1C(=O)NCc1ccc2c(c1)CCN2C(=O)c1ccc(F)cc1	inactive
CCOc1ccc(N2CC(c3nc4ccccc4n3CCOc3ccc(OC)cc3)CC2=O)cc1 (stereo unspecified)	inactive
COc1ccc(C(=O)Nc2ccc(-n3nncc3-c3ccccc3)cc2)cc1OC	inactive

SMILES	Potency
O=C(Cc1ccc(Cl)cc1)Nc1ccc2nn(-c3ccc(Cl)cc3)nc2c1	inactive
CCN(CC)C(=O)CSc1nc2cc3c(cc2c(=O)n1CCCC(=O)NCc1ccc2c(c1)OCO2)OCO3	inactive
COC(=O)c1ccccc1NC(=O)Cn1c(=O)cc(C)c2c(C)nn(-c3cccc(Cl)c3C)c21	inactive
CCc1cccc(CC)c1NC(=O)Cn1c(=O)c(-c2cc(C)ccc2NC(C)=O)nc2ccccc21	inactive
COc1ccccc1Nc1nc(N)nc(N)c1S(=O)(=O)c1ccccc1	inactive
Cc1cc(C)nc(-n2nc(C)cc2NC(=O)c2ccc(F)cc2F)n1	12.6 µM (active)
Cc1ccccc1C1CC(c2cccs2)=NN1S(C)(=O)=O (stereo unspecified)	17.8 µM (active)
Fc1ccc(-c2nn(-c3ccccc3Cl)c3c2cnc2ccccc23)cc1	inactive
COc1cccc(CNC(=O)C2CCC(CNS(=O)(=O)c3cccs3)CC2)c1 (stereo unspecified)	inactive
COc1cc(OC)c(OC)cc1/C=C/c1nc2ccccc2c(=O)n1-c1ccc(Br)c(C)c1	inactive
COc1ccc(Cl)cc1S(=O)(=O)N1CCC(c2ccncc2)CC1	inactive
COc1cc(CN(C(=O)c2ccccc2Br)c2ccccn2)cc(OC)c1OC	inactive
CCOCCCNC(=O)c1c(NC(=O)Cc2coc3ccc(C)cc23)sc2c1CCC2	inactive
COc1ccc(-c2nc3cnccn3c2NC(C)(C)CC(C)(C)C)cc1O	inactive
Cc1ccc(OCCSc2nc3ccc(NC(=O)COc4ccc(C)cc4)cc3s2)cc1	inactive
COc1ccc(-c2cn3c(n2)sc2cc(C(=O)Nc4ccc(F)cc4)ccc23)cc1	inactive
CCC(=O)N1CCc2cc(S(=O)(=O)NC(Cc3ccccc3)C(=O)NCc3ccccc3)ccc21 (stereo unspecified)	inactive
CCc1nnc(SCc2c(F)cccc2Cl)c2cc3sccc3n12	inactive
Cc1ccc2sc(N(Cc3cccnc3)C(=O)C3COc4ccccc4O3)nc2c1C (stereo unspecified)	inactive
